Compounds with a hit are over-represented: about 21% of the library has one in this group of screens.
NS1 function inh: blocks influenza NS1 protein function | Potency, µM (highest dose often 46.1 µM), inactives show at the top dose activity, positive = more growth | 270,000 compounds, 0.4% hits | AID 2326; calls by dose curve; further: potency means the concentration at half of the fitted maximal effect; actives are rising curves; nearly all actives have a fitted effect of over 50% in size
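S. cerevisiae expressing influenza A NS1, grown in glucose, washed, then diluted 1:100 into pH 6.0 -URA galactose medium with 23 nl compound. Growth recovery read as OD600; NS1-free strain serves as control.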
Shiga inhibitor: inhibitors of Shiga toxin in Vero cells. 290,000 compounds, 9.2% hits. Vero cells, Shiga toxin protein synthesis inhibition reporter. inhibition, % at 38.7 µM. AID 2315; in the data active means inhibition mostly above about 28%, no sharp cut-off; inactive means mostly below about 43%; further: 0% is about no effect
Pf growth 96h: inhibits malaria parasite growth, 96 h; P. falciparum luciferase reporter growth, 96 h; Potency, µM (titrated, usually from 28.7 µM), for inactives: top-dose activity change, negative = inhibition, most hits filed as inhibitors; 320,000 compounds, 6.9% hits; further: potency means the concentration at half of the fitted maximal effect; on the % scale 0 is the no-effect control and ±100 the full control effect
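Readout is luminescence from an integrated firefly luciferase in P. falciparum. Red cells, 2% hematocrit and 0.05% parasitemia final, were cultured with compound through two parasite generations (96 hours) at 37 C, 5% CO2.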
CHX counter: counter-screen hit for Shiga toxin inhibitors, cycloheximide; cell reporter, cycloheximide protein synthesis inhibition counterscreen; max response, %; 300,000 compounds, 12% hits; AID 2314; in the data active means max response mostly above about 13%, no sharp cut-off; inactive means mostly below about 14%; further: read at 38.3 µM for the half of the compounds with a filed dose; 0% is about no effect
FBPA Giardia inh: inhibitors of Giardia lamblia fructose-1,6-bisphosphate aldolase; A8B2U2; purified Giardia FBPA; Potency, µM (highest dose often 59.6 µM), inactives show at the highest dose activity, negative = inhibition, hits mostly inhibitors; 290,000 compounds, 0.71% hits; AID 2451; further: potency means the concentration at half of the fitted maximal effect; on the % scale 0 is the no-effect control and ±100 the full control effect; nearly all actives have a fitted effect of over 55% in size
Target sequence (A8B2U2 whole entry, looked up): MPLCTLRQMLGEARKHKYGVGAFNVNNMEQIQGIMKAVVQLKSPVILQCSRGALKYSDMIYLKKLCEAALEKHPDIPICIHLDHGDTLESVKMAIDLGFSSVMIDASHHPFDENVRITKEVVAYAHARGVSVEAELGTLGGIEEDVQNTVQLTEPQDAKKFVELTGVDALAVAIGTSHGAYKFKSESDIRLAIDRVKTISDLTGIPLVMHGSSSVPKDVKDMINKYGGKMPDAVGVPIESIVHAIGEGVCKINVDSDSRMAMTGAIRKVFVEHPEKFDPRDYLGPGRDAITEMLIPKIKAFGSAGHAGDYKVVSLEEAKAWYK
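40 nM FBPA preincubated 10 min at RT with compound (up to 57.5 uM final), then substrate plus GAPDH/TPI/NAD/arsenate coupling and diaphorase/resazurin added. Fluorescence read after 20 min at RT, 525/598 nm.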
Pf growth 48h: inhibits P. falciparum growth in the first generation, 48 h | P. falciparum luciferase growth in erythrocytes, 48 h | Potency, µM (top dose mostly 28.7 µM), without a hit: at the highest dose activity change, negative = inhibition, actives largely listed as inhibitors | 310,000 compounds, 5.9% hits | AID 504832; further: potency means the concentration at half of the fitted maximal effect; on the % scale 0 is the no-effect control and ±100 the full control effect
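Luciferase-expressing P. falciparum in infected erythrocytes (2% hematocrit, 0.1% parasitemia final) in RPMI 1640/0.5% Albumax were exposed to compound for 48 hours at 37 C, 5% CO2; growth read as luminescence.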
The depositor's hits bear a star; ? = inconclusive; · = no result shown; ! = not confirmed by another sample; [ ] = dose if it differs, or a comment. Unless noted, the call rests on the fitted dose curve; in most records, active means well fitted curve in the direction sought with a large enough effect; inconclusive means small, poorly fitted or top-dose-only effect, or another doubt; inactive means no such curve, though single readings can be large; an effect the other way counts as inactive or inconclusive.

SMILES | NS1 function inh | Shiga inhibitor | Pf growth 96h | CHX counter | FBPA Giardia inh | Pf growth 48h
O=C(Nc1ccccc1)Nc1cccc2nsnc12 | -37% | 86 | -1% | 34* | ? | -25%
CC(C)NC(=O)NC(=O)COC(=O)c1ccc(F)cc1F | -5% | -4 | 42% | -1 | 4% | -1%
Cc1ccc(/C=C/C(=O)NCc2cccs2)o1 | · | 91* | 74%[5.75 µM] | 18* | -4% | 19%
CC1=CCC2CC1C2(C)C (stereo unspecified) | · | · | -10% | · | · | 0%
COc1ccccc1N1CCN(CCCn2c(=S)[nH]c3ccccc3c2=O)CC1 | -3% | -13 | 21% | 1 | 17% | 7.4µM*
Cc1c(Cl)cnc(NC(=O)COC(=O)c2ccncc2)c1Cl | · | · | -17% | · | · | ?
Cc1ccc(-c2nc(CN3CCCC(C(=O)N4CCOCC4)C3)c(C)o2)cc1 (stereo unspecified) | 3% | 35 | 9% | 1 | -1% | 24%
COc1ccc2nc(NC(=O)C3CC(=O)N(c4ccccc4)C3)sc2c1 (stereo unspecified) | 12% | -7 | 13% | 10 | 5% | -1%
CCOc1ccc(CC2c3cc(OCC)c(OCC)cc3CCN2C(=O)c2cc(OC)c(OC)c(OC)c2)cc1OCC (stereo unspecified) | 9% | 2 | 1.3µM* | -3 | -9% | 1.5µM*
COc1ccccc1NC(=O)C1CCN(S(=O)(=O)c2cccc3nonc23)CC1 | 3% | 3 | 21% | -3 | 4% | -7%
COc1ccc2c(c1OC)C(=O)N(c1ccc(F)cc1)C2 | -6% | 65* | -26% | 36* | -1% | 51%
COC(=O)C1CCN(c2nc3ccccc3nc2C(C#N)C(=O)NCCc2ccccc2)CC1 (stereo unspecified) | -8% | 76 | 15µM* | 11 | 1% | -2%
CN(C)/C=C/C(=O)c1cc(F)cc(C(F)(F)F)c1 | -3% | -1 | 10% | 1 | 6% | -1%
COc1cc(-c2nc3ccccc3c(=O)n2N)cc(OC)c1OC | 10% | -2 | ? | -2 | -2% | 13%
COc1ccc2c(c1OC)C(=O)N(c1cccc(NC(C)=O)c1)C2 | 7% | 28 | 41% | 23* | 1% | 64%
O=C(COc1ccc(Br)cc1Cl)NC(=S)N1CCc2ccccc21 | 8% | 50* | ? | 35* | 16% | 40%
CN(Cc1ccccc1)C(=C(Cl)Cl)/C(=C1/NCCN1Cc1ccc(Cl)nc1)[N+](=O)[O-] | -13% | -15 | 9.3µM* | -4 | 0% | ·
Cn1c(SCC(=O)N2CCN(Cc3ccccc3)CC2)nnc1-c1ccncc1 | 4% | -9 | 2.9µM* | -2 | -8% | 9%
COc1ccccc1S(=O)(=O)Cc1ccc(C(=O)NC2CC2)o1 | -3% | 5 | ? | 0 | · | 31%
COc1ccc(C(=O)/C=C/N(C)C)cc1OC | -69% | 2 | 25% | -4 | -2% | 19%
CN(C)C=Nc1ccccc1C1C=NNC1=O (stereo unspecified) | 0% | 52* | -25% | 23* | -11% | 0%
O=C(CN(C(=O)c1csnn1)c1ccc(F)cc1)NCc1ccc2c(c1)OCO2 | 1% | -3 | 31% | -3 | · | 19%
COc1ccc(C)c2sc(NC(=O)C3=COCCO3)nc12 | -1% | 27* | 161% | 12* | -27% | 96%
O=C1C(=O)c2ccccc2C(O)=C1Cc1ccccc1 | -30% | · | · | · | · | ·
Cc1cc(C)cc(N2C(=O)c3nccnc3C2=O)c1 | 7% | 1 | 12µM* | -4 | 0% | 13%
SMILES | NS1 function inh | Shiga inhibitor | Pf growth 96h | CHX counter | FBPA Giardia inh | Pf growth 48h
CCN1CCN(CC(=O)N2CCCC(C(=O)c3ccc(Oc4ccccc4)cc3)C2)CC1 (stereo unspecified) | -40% | 56* | ? | 25* | -2% | ?
CCN(CC(=O)Nc1c(C(=O)OC)[nH]c2ccc(C)cc12)c1ccc2c(c1)OCO2 | 4% | -14 | ? | -2 | ? | 13µM*
COC(=O)C1=C(c2ccc(OC(F)(F)F)cc2)C[C@@H]2CC[C@H]1N2C(=O)NCCNC(C)=O | · | · | 27% | · | · | ?
O=C(/C=C/c1ccc([N+](=O)[O-])cc1)NCc1cccs1 | 7% | 13* | -7% | 38* | -13% | 37%
O=C(Nc1cccc2cccnc12)c1c(Cl)cc(Cl)cc1Cl | · | -4 | · | 17 | · | ·
COc1ccc(/C=N/OCC(=O)Nc2ccc3c(c2)OCO3)c(OC)c1 | · | -6 | -5% | -3 | -5% | 9%
COCCCNC(=S)N1CCN(c2nc(-c3ccc(F)cc3)cs2)CC1 | -55% | · | ? | 9 | -3% | ?
COc1cc2c(cc1OC)C(=S)NC(C)(C)C2 | -21% | -14 | ? | 4 | -1% | ·
Cc1ccc(C2Nc3ccc4ccccc4c3C3=C2C(=O)CC(C)(C)C3)o1 (stereo unspecified) | 4% | 29 | ? | 13* | -8% | 15µM*
COC(=O)C1=C(c2ccc(Cl)c(C(F)(F)F)c2)C[C@@H]2CC[C@H]1N2C(=O)NCCOc1ccccc1Cl | · | · | 6.6µM* | · | · | 9.3µM*
O=C(c1ccc(-c2nnc(Nc3ccccc3)c3ccccc23)cc1)N1C[C@H]2C[C@H](C1)c1cccc(=O)n1C2 | -21% | -8 | 3.7µM* | -2 | 1% | 13µM*

Screening results from PubChem.
